The AC50 is the concentration giving half of the maximal activity seen.

Values joined by “and” are separate entries in the source; they are usually repeats but may differ in a detail not shown here. Equal entries are not always repeated. Some structures have more than one record in an assay (separate samples or runs), and their calls can disagree. Active and inactive are the calls of the source. How the source made its calls: active means hit-call score of the fitted dose curve at least 0.9, where 1 is the maximum; inactive means score below 0.9.

Read-out in assay [1]: Thrombomodulin, THBD (gene 7056)
Nature of the assay: BSK_3C_Thrombomodulin: BioMAP Diversity Plus: 3C Assay for Thrombomodulin Biomarker Activity (AID 2283029). As to conditions: primary human endothelial cells (HUVEC); actives raise or lower the signal. The method in brief:
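Thrombomodulin ELISA, human primary HUVEC, 24 h post-dose; data fitted in both directions relative to DMSO.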

Read-out in assay [2]: Urokinase-type plasminogen activator receptor (uPAR), PLAUR (gene 5329)
Briefly: BSK_4H_uPAR: BioMAP Diversity Plus: 4H Assay for Urokinase-type plasminogen activator receptor (uPAR) Biomarker Activity (AID 2283030). The note with it: primary human endothelial cells (HUVEC); actives raise or lower the signal. The method in brief: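 Primary human umbilical vein endothelial cells were exposed to chemical for 24 h before cell-surface uPAR was quantified by ELISA. Activity was fitted bidirectionally against the DMSO negative control baseline.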

Read-out in assay [3]: Vascular endothelial growth factor receptor 2 (Homo sapiens) (UniProt P35968)
Briefly: BSK_4H_VEGFRII: BioMAP Diversity Plus: 4H Assay for Vascular endothelial growth factor receptor 2 (VEGFR2) Biomarker Activity (AID 2283031).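 On AC50: cell-surface VEGFR2 protein level quantified by ELISA.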 As to conditions: primary human endothelial cells (HUVEC); actives raise or lower the signal. Summed up:
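Primary human umbilical vein endothelial cells in the BioMAP 4H system were dosed with test chemical, and 24 h later VEGFRII was measured by ELISA. Activity was fitted bidirectionally against DMSO as negative control and baseline.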

Read-out in assay [4]: Human Leukocyte Antigen - DR isotype (HLADR), HLA-DRA (gene 3122)
Briefly: BSK_BE3C_HLADR: BioMAP Diversity Plus: BE3C Assay for Human Leukocyte Antigen - DR isotype (HLADR) Biomarker Activity (AID 2283032). As to conditions: primary human bronchial epithelial cells; actives raise or lower the signal. The method in brief:
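Signal came from an ELISA for HLA-DR in human bronchial epithelial primary cells harvested 24 h after treatment; gain- and loss-of-signal fitting used DMSO controls as reference.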

Read-out in assay [5]: Vascular cell adhesion molecule 1 (VCAM1), VCAM1 (gene 7412)
Briefly: BSK_4H_VCAM1: BioMAP Diversity Plus: 4H Assay for Vascular cell adhesion molecule 1 (VCAM1) Biomarker Activity (AID 2283033).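 On outcome: cell-surface VCAM-1 protein measured by ELISA.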 As to conditions: primary human endothelial cells (HUVEC); actives raise or lower the signal. Summed up: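 Endpoint derived from bidirectional fitting against DMSO controls of VCAM-1 ELISA signal in umbilical vein endothelial cells sampled at 24 h following treatment.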

Read-out in assay [6]: Interferon-gamma inducible Protein 10 (IP10), CXCL10 (gene 3627)
Nature of the assay: BSK_BE3C_IP10: BioMAP Diversity Plus: BE3C Assay for Interferon-gamma inducible Protein 10 (IP10) Biomarker Activity (AID 2283034). As to conditions: primary human bronchial epithelial cells; actives raise or lower the signal. Summed up:
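Using primary human bronchial epithelial cultures, the assay captures IP-10 by ELISA one day (24 h) after exposure. Parallel SRB staining of total protein flags overt cytotoxicity. Fits run bidirectionally relative to DMSO.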

Read-out in assay [7]: Monokine induced gamma interferon (MIG), CXCL9 (gene 4283)
Briefly: BSK_BE3C_MIG: BioMAP Diversity Plus: BE3C Assay for Monokine induced gamma interferon (MIG) Biomarker Activity (AID 2283035).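 On outcome: MIG protein measured by ELISA in BE3C cultures after 24 h of dosing.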 As to conditions: primary human bronchial epithelial cells; actives raise or lower the signal. The method in brief:
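ELISA read-out of MIG in human lung bronchial epithelial primary cultures, 24 h post-dosing. Bidirectional curve fit vs DMSO baseline.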

Read-out in assay [8]: Transforming growth factor beta 1 (TGFb1), TGFB1 (gene 7040)
Briefly: BSK_BE3C_TGFb1: BioMAP Diversity Plus: BE3C Assay for Transforming growth factor beta 1 (TGFb1) Biomarker Activity (AID 2283036;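 on outcome: TGF-b1 protein level measured by ELISA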). The note with it: primary human bronchial epithelial cells; actives raise or lower the signal. The method in brief:
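In this human primary bronchial epithelial system, an ELISA quantified TGF-b1 one day after dosing. Endpoint changes in either direction were fitted relative to DMSO.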

Read-out in assay [9]: Plasminogen activator inhibitor-1 (PAI1), SERPINE1 (gene 5054)
Briefly: BSK_BE3C_PAI1: BioMAP Diversity Plus: BE3C Assay for Plasminogen activator inhibitor-1 (PAI1) Biomarker Activity (AID 2283037). As to conditions: primary human bronchial epithelial cells; actives raise or lower the signal. Summed up: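 PAI-1 biomarker levels in treated human bronchial epithelial cells are determined by ELISA at 24 h. Both increases and decreases relative to DMSO are fitted.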

Read-out in assay [10]: urokinase plasminogen activator (uPA), PLAU (gene 5328)
Briefly: BSK_BE3C_uPA: BioMAP Diversity Plus: BE3C Assay for urokinase plasminogen activator (uPA) Biomarker Activity (AID 2283038).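 On outcome: uPA protein level quantified by ELISA in cell cultures; uPA read one day after compound addition.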 As to conditions: primary human bronchial epithelial cells; actives raise or lower the signal. Summed up:
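Human primary bronchial epithelial cells were exposed to chemical for 24 h, then uPA levels were measured by ELISA. Responses were fitted bidirectionally against DMSO as negative control and baseline. Parallel SRB staining of total protein gauged overt cytotoxicity.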

`O=C(O)c1nc(Cl)ccc1Cl`: the outcome in [1], in assay [2], in assay [3], in assay [4], in assay [5] and in assay [6] was inactive. Moreover, the outcome in assay [7], in assay [8], in assay [9] and in [10] was inactive. Besides, the AC50 in assay [4] is 28.8 µM (active).
Turning to `CC(Oc1ccc(Cl)cc1Cl)C(=O)O` (configuration not stated), the result in [1], in assay [2], in [3], in [4], in assay [5] and in assay [6] was inactive. In addition, the outcome in [7], in [8], in assay [9] and in assay [10] was inactive.
For the molecule `CCOc1cc(Oc2ccc(C(F)(F)F)cc2Cl)ccc1[N+](=O)[O-]`, the AC50 in assay [1] was 4.94 µM (active); in assay [4], 9.39 µM (active). Further, the outcome in [2], in assay [3], in [5], in [6], in [7] and in [8] was inactive. Further, the outcome in [9] and in assay [10] was inactive.
As to `CON(C)C(=O)Nc1ccc(Cl)c(Cl)c1`, the result in [1], in [2], in assay [3], in assay [4], in assay [5] and in assay [6] was inactive. The outcome in assay [7], in [8], in assay [9] and in [10] was inactive.
As for `C=CCC1=C(C)[C@@H](OC(=O)[C@@H]2[C@@H](C=C(C)C)C2(C)C)CC1=O`, the outcome in [1], in assay [2], in assay [5], in assay [7] and in assay [8] was inactive. Also, the AC50 was 35.8 µM (active) in assay [3]; 20 µM (active) in assay [4]; 30.6 µM (active) in assay [6]; 29.5 µM (active) in assay [9]; 26.7 µM (active) in [10].
On to `CC(C)Oc1cc(-n2nc(C(C)(C)C)oc2=O)c(Cl)cc1Cl`, for which the AC50 was 20 µM (active) in assay [1]; 32.9 µM (active) in [3]; 27.4 µM (active) in [4]; 28.2 µM (active) in assay [5]; 33.9 µM (active) in assay [6]; 20 µM (active) in assay [9]. In addition, in assay [10], the AC50 is 27.6 µM (active). Moreover, the outcome in assay [2], in assay [7] and in assay [8] was inactive.
On to `COc1cnc(OC)n2nc(NS(=O)(=O)c3c(OCC(F)F)cccc3C(F)(F)F)nc12`, for which the outcome in assay [1], in assay [2], in assay [3], in [4], in [5] and in assay [6] was inactive. Besides, the result in assay [7], in [8], in assay [9] and in [10] was inactive. Besides, in [9], the AC50 was 0.0487 µM (active).
As for `CS/C(C)=N/OC(=O)N(C)SN(C)C(=O)O/N=C(\C)SC`, the result in assay [1], in assay [7], in assay [8], in assay [9] and in [10] was inactive. Further, the AC50 in assay [2] was 26.8 µM (active); in [3], 28.7 µM (active); in [4], 30.1 µM (active); in [5] it was 31.1 µM (active); in [6] it was 25.9 µM (active).
Regarding `N#Cc1nn(-c2c(Cl)cc(C(F)(F)F)cc2Cl)c(N)c1S(=O)C(F)(F)F` (configuration not stated), the outcome in assay [1], in assay [8] and in assay [10] was inactive. Further, the AC50 in [2] was 23.2 µM (active); in [3], 31.7 µM (active); in assay [4], 14.2 µM (active); in [5], 20 µM (active); in [6] it was 23.2 µM (active); in assay [7] it was 28.3 µM (active). In addition, the AC50 in [9] was 20 µM (active).
Turning to `CCCCNC(=O)OCC#CI`, in assay [1], the outcome was inactive. Moreover, the AC50 in assay [2] was 27.9 µM (active) and 25.8 µM (active); in assay [3], 22.9 µM (active) and 32.7 µM (active); in assay [4], 28.8 µM (active) and 31.2 µM (active); in assay [5], 25.1 µM (active) and 21.8 µM (active); in assay [6], 34 µM (active) and 31.1 µM (active); in assay [7], 37 µM (active) and 31.3 µM (active). The half-maximal activity concentration (AC50) was 31.2 µM (active) and 32.1 µM (active) in [8]; 30.1 µM (active) in assay [9]; 32 µM (active) and 30.6 µM (active) in assay [10].
As for `CCc1nn(C)c(C(=O)NCc2ccc(C(C)(C)C)cc2)c1Cl`, the result in assay [1], in [3] and in assay [8] was inactive. Further, the AC50 in assay [2] is 33 µM (active); in [4], 18.3 µM (active); in [5], 6.81 µM (active); in assay [6], 25.7 µM (active); in assay [7], 29.4 µM (active); in assay [9], 31.9 µM (active). Further, the AC50 in assay [10] was 30.6 µM (active).
In the case of `C#CCOS(=O)OC1CCCCC1Oc1ccc(C(C)(C)C)cc1` (configuration not stated), the result in assay [1] and in assay [8] was inactive. The AC50 in assay [2] was 20 µM (active); in assay [3], 20 µM (active); in assay [4], 13.8 µM (active); in assay [5], 26.8 µM (active); in [6] it was 16.3 µM (active); in assay [7] it was 25.5 µM (active). The AC50 is 18.4 µM (active) in assay [9] and 27 µM (active) in assay [10].
On to `CNC(=S)S`, for which the result in [1], in [2], in assay [3], in [4], in assay [6] and in assay [7] was inactive. The result in assay [8], in [9] and in assay [10] was inactive. Further, in [5], the AC50 is 22.4 µM (active).

Source of the values: PubChem BioAssay (EPA / NIEHS).
